NS1 function inh – qHTS Assay for Inhibitors of Influenza NS1 Protein Function. Potency, µM (series often up to 46.1 µM), without a hit: top-dose activity, positive = more growth. actives 0.4% (n = 270,000); further: potency means the concentration at half of the fitted maximal effect; actives are rising curves; nearly all actives have a fitted effect of over 50% in size
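A cell-based growth assay was used: compounds that relieve NS1-induced slow growth of budding yeast raise OD600. Assay medium was yeast nitrogen base with ammonium sulphate and -URA supplement, pH 6.0, with 2% galactose.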
SARS PLP yeast – qHTS of Yeast-based Assay for SARS-CoV PLP; S. cerevisiae expressing SARS-CoV PLpro, growth rescue; Potency, µM (doses to about 32.9 µM), inactives show at the top dose activity, positive = growth rescue, most hits filed as activators; actives 0.19% (n = 330,000); further: potency means the concentration at half of the fitted maximal effect; 0% is about no effect; nearly all actives have a fitted effect of over 55% in size
TbPYK inhibitor – qHTS of Trypanosoma Brucei Inhibitors; actives 0.12% (n = 410,000); AID 624173, 2012; TbPYK enzyme, Kinase-Glo Plus ATP luminescence, 45 min; Potency, µM (titrated, usually from 76.8 µM), for inactives: at the top dose activity, negative = inhibition, hits mostly inhibitors; active means well fitted curve in the direction sought with a large enough effect; inconclusive means small, poorly fitted or top-dose-only effect, or another doubt; inactive means no such curve, though single readings can be large; an effect the other way counts as inactive or inconclusive; further: potency means the concentration at half of the fitted maximal effect; on the % scale 0 is the no-effect control and ±100 the full control effect; nearly all actives have a fitted effect of over 50% in size
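T. brucei PYK with substrate was exposed to pin-transferred compounds across a concentration series, then started with 130 uM ADP (final). After 45 min at room temperature, Kinase-Glo Plus luminescence was read, normalized and curve-fitted.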
CHX counter – Cycloheximide Counterscreen for Small Molecule Inhibitors of Shiga Toxin | cell reporter, cycloheximide protein synthesis inhibition counterscreen | max response, % | actives 12% (n = 300,000); in the data active means max response mostly above about 13%, no sharp cut-off; inactive means mostly below about 14%; further: read at 38.3 µM for the half of the compounds with a filed dose; 0% is about no effect
LmPK inhibitor – qHTS Assay for Inhibitors of Leishmania Mexicana Pyruvate Kinase (LmPK). actives 0.37% (n = 290,000). Q27686. purified LmPK, Kinase-Glo ATP luminescence, 1 h. Potency, µM (series often up to 57.5 µM), for inactives: at the top dose activity change, negative = inhibition, actives largely listed as inhibitors; active means well fitted curve in the direction sought with a large enough effect; inconclusive means small, poorly fitted or top-dose-only effect, or another doubt; inactive means no such curve, though single readings can be large; an effect the other way counts as inactive or inconclusive; further: potency means the concentration at half of the fitted maximal effect; on the % scale 0 is the no-effect control and ±100 the full control effect
Target sequence (Q27686 whole entry, looked up): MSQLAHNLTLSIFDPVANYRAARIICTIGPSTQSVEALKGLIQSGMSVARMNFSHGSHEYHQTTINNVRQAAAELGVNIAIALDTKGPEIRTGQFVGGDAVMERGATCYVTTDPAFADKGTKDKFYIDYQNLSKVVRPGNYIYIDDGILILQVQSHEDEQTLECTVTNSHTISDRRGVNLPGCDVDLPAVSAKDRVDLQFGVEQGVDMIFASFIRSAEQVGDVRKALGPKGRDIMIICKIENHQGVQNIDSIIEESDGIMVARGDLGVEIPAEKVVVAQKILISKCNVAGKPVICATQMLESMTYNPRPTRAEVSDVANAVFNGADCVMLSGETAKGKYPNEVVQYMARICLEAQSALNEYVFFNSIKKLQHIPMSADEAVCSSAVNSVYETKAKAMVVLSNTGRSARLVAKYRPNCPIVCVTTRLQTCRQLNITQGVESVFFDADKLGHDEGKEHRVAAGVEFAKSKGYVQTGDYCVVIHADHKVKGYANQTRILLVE
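0.1 nM LmPK, 0.5 mM PEP, 0.1 mM ADP; 50 mM imidazole pH 7.2, 7 mM MgCl2, 50 mM KCl; 1 h RT. Kinase-Glo luminescence readout, normalized to no-enzyme (full inhibition) and uninhibited wells.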
Shiga toxin inh – A qHTS for Small Molecule Inhibitors of Shiga Toxin; Vero cells, Shiga toxin protein synthesis inhibition reporter; inhibition, % at 38.7 µM; actives 9.2% (n = 290,000); in the data active means inhibition mostly above about 28%, no sharp cut-off; inactive means mostly below about 43%; further: 0% is about no effect
Starred values were filed as active, the others as inactive; ? = inconclusive; . = not tested or not shown; + = active, no number. Only a selection was taken, and hits are over-represented in it overall. Unless noted, the call rests on the fitted dose curve.

SMILES	NS1 function inh	SARS PLP yeast	TbPYK inhibitor	CHX counter	LmPK inhibitor	Shiga toxin inh
CN=c1scc(C)n1/N=C/c1ccc2c(c1)OCO2	-4%	-7%	2%	28*	16µM*	69*
CCc1ccc(OCC(=O)O/N=C(\N)c2ccncc2)c(Br)c1	-23%	-14%	-8%	46*	-9%	85*
COc1ccc(C(=O)NC(=S)Nc2ccc(CN3CCOCC3)cc2)cc1	-3%	-2%	-2%	18	2%	47*
CC(=O)n1cc(C=C2C(=O)NC(=O)NC2=O)c2ccccc21	-2%	7%	28µM*	-2	-1%	4
Cc1ccc(NC(=O)Nc2ccc3c(c2)N(C)C(=O)CS3)nc1	11%	-5%	-6%	-1	1%	43
CCOc1cc(CNCCSc2nnnn2-c2ccccc2)cc(Cl)c1OC	.	.	0%	.	.	.
Clc1cccc(CSc2ccc(-c3cccs3)nn2)c1	.	.	4%	.	.	.
CCCc1cc(=O)[nH]c(N/N=C/C=C\c2ccccc2)n1	4%	-1%	2%	-2	5%	-4
CN=c1scc(C)n1/N=C/c1ccc(O)cc1O	-99%	-15%	-15%	25*	-28%	30*
Cc1ccc2cccc(NC(=O)C(C)Oc3ccc(Cl)cc3Cl)c2n1 (stereo not drawn)	.	.	-2%	.	.	.
O=C(c1ccc(-c2nnc(-c3ccccc3)o2)cc1)N1CCCCCC1	-13%	-2%	?	15	?	83*
COc1ccc(/C=C/C(=O)Nc2ccccc2C(=O)O)cc1	.	-2%	-3%	-3	?	-4
COc1ccccc1/C=C/C=N/NC(=O)Cc1cccn1C	18%	-2%	-11%	-2	0%	26
Cc1cc(=O)oc2cc(NC(=O)c3ccnn3C)ccc12	-3%	6%	-4%	17*	-8%	26
CCOC(=O)C1CCCN(C2=NC(=O)/C(=C/c3ccc(OC)cc3)S2)C1 (stereo not drawn)	-8%	-3%	0%	-1	3%	-9
Cc1ccc(C(=O)CSc2nnc(C)s2)cc1	18%	-31%	0%	53*	-7%	66*
CCN(CC(=O)Nc1ccc(NC(C)=O)cc1)C(=O)c1cc2ccccc2oc1=O	.	2%	0%	.	.	.
Cc1cc2ncn(C(=O)c3ccc4c(c3)OCO4)c2cc1C	-4%	-4%	2%	11	1%	31
O=C1CCCN1C(=O)CSc1ncnc2sccc12	.	4%	-1%	.	.	.
N/C(=N\OC(=O)CC1CCCCC1)c1ccc([N+](=O)[O-])cc1	-19%	-35%	-11%	18*	2%	26
O=[N+]([O-])c1cccc(-c2ccc(SCc3cccnc3)nn2)c1	.	-10%	0%	44*	1%	52
CC(C)n1cc(C(=O)N2CCCC(Nc3ccc(F)c(F)c3)C2)cn1 (stereo not drawn)	14%	-3%	-1%	27*	-2%	14
CCOc1ccc(NC(=O)c2nn(C)cc2Br)cc1	-14%	-6%	-15%	15*	32µM*	43
Cc1ccc(C(=O)Nc2cccc(N3C(=O)C4CCC(C)CC4C3=O)c2)cc1 (stereo not drawn)	9%	14%	0%	9	2%	-8
Clc1ccc(COn2c(-c3ccc(Cl)cc3)nc3ccccc32)cc1	-13%	-23%	-1%	-1	-2%	-5
O=C(O)c1ccccc1Nc1ccc([N+](=O)[O-])cc1	-55%	-12%	-10%	27*	-21%	32
CC1(C(=O)NS(=O)(=O)Cc2ccccc2C(F)(F)F)CCN1C(=O)c1ccccc1 (stereo not drawn)	.	.	2%	.	.	.
Cc1csc(NC(=O)CSc2ccc(-c3ccccc3)nn2)n1	.	-3%	2%	11	-12%	17
